LYPLA2 inh: blocks human lysophospholipase 2, a PME1 counter-screen; O95372; recombinant LYPLA2, FP-Rh probe fluorescence polarization; inhibition, % at 5.9 µM; hit rate 0.38% among 320,000;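 active = inhibition above the screen-wide mean plus 3 SD, limit set per campaign, cut at about 26% in these data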
Target sequence (O95372 whole entry, looked up): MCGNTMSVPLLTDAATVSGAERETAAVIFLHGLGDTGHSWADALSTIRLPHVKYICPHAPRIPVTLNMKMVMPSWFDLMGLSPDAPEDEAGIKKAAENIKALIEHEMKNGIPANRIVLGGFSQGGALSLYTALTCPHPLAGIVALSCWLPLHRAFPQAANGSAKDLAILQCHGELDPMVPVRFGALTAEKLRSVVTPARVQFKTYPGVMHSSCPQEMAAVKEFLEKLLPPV
PREPL inh: inhibitors of human prolyl oligopeptidase-like enzyme PREPL. Q4J6C6. recombinant PREPL, fluorescence polarization activity-based probe. inhibition, % at 5.96 µM. hit rate 0.68% among 320,000. AID 2751
Fam108B inh: Fam108B inhibition, counter-screen for RBBP9 inhibitors; AID 1947; recombinant Fam108B, FP-Rh probe fluorescence polarization; hit rate 0.33% among 300,000; inhibition, % at 9.51 µM;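 active = inhibition above the screen mean inhibition plus 3 SD, computed separately per campaign, cut at about 18% in these data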;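 note: inhibitors lower polarization as less probe binds the enzyme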
PME-1 primary: PME-1 (human) inhibition; Q9Y570; recombinant PME-1, FP-Rh probe fluorescence polarization; inhibition, % at 5.9 µM; hit rate 0.53% among 320,000; AID 2130;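 active = inhibition above the campaign mean of all compounds plus 3 SD, cut at about 26% in these data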;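 note: competitive labeling of PME-1 active site by serine hydrolase directed probe; inhibitors block probe labeling so polarization falls and inhibition rises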
LYPLA1 inh: LYPLA1 (human) inhibition in PME1 counter-screen; O75608; inhibition, % at 5.9 µM; recombinant LYPLA1, FP-Rh probe fluorescence polarization; hit rate 0.16% among 320,000;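 active = inhibition above the mean of all tested compounds plus 3 SD, set per campaign, cut at about 14% in these data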;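 note: inhibitors block serine hydrolase probe labeling of LYPLA1 so polarization falls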
PREPL confirm: confirmation of human PREPL enzyme inhibitors | inhibition, % at 5.96 µM | hit rate 67% among 2,000 | shares compounds with PREPL inh | recombinant PREPL, fluorescence polarization activity probe
Large screens that a line does not name were inactive (follow-up assays come after a bar, where shown). A selection: hits, their analogues and other compounds. The true share with any hit is near 1.3%. Cut-off read from the data, not from the text of the source, unless noted: active = inhibition above about 43%; inactive = the rest.

Cc1ccc(C2=CC(c3ccc(N(C)C)cc3)n3nnnc3N2)cc1 (configuration not stated)	PREPL inh 59 | PREPL confirm 54
NC(=O)COC(=O)C1c2ccccc2Oc2ccccc21	none
CCCCCCC(=O)N1C/C=C\C(c2ccc(OC)cc2)N(Cc2ccc(F)cc2)C(=O)[C@H]1Cc1ccccc1 (some centres not stated)	PREPL inh 48 | PREPL confirm 44
COc1ccc2c(C(=O)c3ccc(Cl)cc3)n(CCCC(N)=O)[n+]([O-])c2c1	none
Cc1c(C)n(C)c2ccc(C(=O)NCCCN3CCN(c4ccccc4F)CC3)cc12	PREPL inh 43.9 | PREPL confirm inactive
O=[N+]([O-])c1cccc(COc2ncnc3cc([N+](=O)[O-])ccc23)c1	PREPL inh 47.1 | PREPL confirm inactive
Fc1cccc(Nc2nc3ccccc3n3nnnc23)c1	none
COc1ccc(CCNC(=O)COc2ncnc3cc([N+](=O)[O-])ccc23)cc1	none
CN(CC(=O)Nc1cccc(F)c1)C(=O)c1ccc(S(=O)(=O)N2CCCC2)cc1	none (no result: Fam108B inh)
CC(C)C[C@@H]1CN=C(N)N1C[C@@H]1CCCN1C[C@@H](C(C)C)N1C[C@@H](Cc2ccccc2)N(CCCC2CCCC2)C1=N	PREPL inh 60 (no result: LYPLA2 inh, Fam108B inh, PME-1 primary, LYPLA1 inh) | PREPL confirm 51
CSc1ccc(NC(=O)NCCCN2CCN(c3ccccc3F)CC2)cc1	PREPL inh 43.3 | PREPL confirm inactive
COc1ccc2nc(SCC(=O)NC(C)c3ccccc3)[nH]c2c1 (configuration not stated)	none (no result: Fam108B inh)
CC(=O)c1c(C)[nH]c(C(=O)CN2CCN(S(=O)(=O)c3ccccc3F)CC2)c1C	none (no result: LYPLA2 inh, Fam108B inh, PME-1 primary, LYPLA1 inh)
Cc1ccc(C(=O)OCC(=O)NCc2ccco2)cc1C	none (no result: Fam108B inh)
CCOC(=O)/C(C#N)=C\c1ccc(N2CCN(C/C=C/c3ccccc3)CC2)cc1	PREPL inh 51 | PREPL confirm 46
O=C1NN(c2cccc(Br)c2)C(=O)/C1=C\c1ccc(O)cc1	none
O=C1Nc2ccccc2S/C1=C/Nc1cccc(Cl)c1	PREPL inh 45 | PREPL confirm inactive
CN(Cc1cn[nH]c1-c1cc2ccccc2o1)CC1CCOCC1	none
CCOC(=O)N1CCN(C(=O)CCCn2c(=O)[nH]c3ccccc3c2=O)CC1	none
Cc1ccc(NC(=O)N2CCOCC2)c(C)c1	PREPL inh 87.3 | PREPL confirm inactive
CN(C)c1ccc(C(CNC(=O)c2ccc(-c3ccccc3)cc2)N2CCOCC2)cc1 (configuration not stated)	PREPL inh 46.8 | PREPL confirm 64.8
CC(C)(C)[C@H]1C=C(C(=O)O)O[C@@H](OCc2ccc(CO)cc2)C1	none
CC(NC(=O)CN1CCN(S(=O)(=O)c2ccc(Br)cc2)CC1)c1ccccc1 (configuration not stated)	none
Cc1ccc(N=Cc2cccc(O)c2O)c(C)c1	PREPL inh 55.6 | PREPL confirm inactive
CC(C)c1nnc(NC(=O)CCC(=O)N2CCN(c3ccc(Cl)cc3)CC2)s1	PREPL inh 43 | PREPL confirm inactive
COC(=O)C1NN=C(C(=O)c2ccc(Cl)cc2)C1c1ccc(OC)cc1 (configuration not stated)	none
CN1CCN(S(=O)(=O)c2ccc(Oc3cccc(C(F)(F)F)c3)nc2)CC1	none
CCN(CC)C(=O)c1csc(Nc2ccc(C)cc2)n1	none
COc1cc(C(=O)NNC(=O)Nc2ccc([N+](=O)[O-])cc2)cc(OC)c1OC	none
Nc1nc(F)cc(NCc2ccccc2)n1	none
CC(C)c1ccc(-c2nc(N3CCCCC3)[nH]c(=O)c2C#N)cc1	none
CCOC(=O)c1ccc(S(=O)(=O)N2CCN(CC(O)COc3ccc(C#N)cc3)CC2)cc1 (configuration not stated)	none
O=C(c1cc([N+](=O)[O-])ccc1N1CCCC1)N1CCCCC1	none
CCCCN1C(=N)N([C@@H](C)CN2CCC[C@H]2CN2C(N)=NC[C@@H]2Cc2ccccc2)C[C@H]1Cc1ccccc1	PREPL inh 54 (no result: LYPLA2 inh, Fam108B inh, PME-1 primary, LYPLA1 inh) | PREPL confirm 44

Screening results from PubChem.
